# Screening data deposited in PubChem BioAssay by several laboratories.
# HSP90 inh: HSP90 inhibitors, primary screen, cell lysate, luminescence. AID 1789, 2009. 290,000 compounds, 0.91% hits. Heat shock protein HSP 90 (rabbit reticulocyte lysate; luciferase refolding). inhibition, % at 5.6 µM. Rabbit reticulocyte lysate, luciferase refolding luminescence, 3 h;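 active = inhibition above the screen-wide mean plus 3 SD, computed separately per campaign, cut at about 16% in these data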;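 note: 0% = DMSO wells and 100% = 60 µM geldanamycin wells; inhibitors lower the luminescence because luciferase stays unfolded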
# LGR2 antag: inhibitors of bursicon-induced LGR2 CRE-luciferase signal, primary screen, cell-based, HEK293, CRE-luciferase reporter, bursicon stimulation; Drosophila bursicon receptor LGR2 (rickets); bursicon-stimulated, 4 h; inhibition, % at 9.99 µM; 380,000 compounds, 0.35% hits; AID 720647, 2013;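 active = drop in luminescence signal, shown as inhibition above about 50% in the replicate tests, limit read from the data, passing the limit was not always enough; inconclusive = probably only some replicates passing the limit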;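 note: agonist challenge used bursicon conditioned medium at about half maximal strength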
# TWEAK Fn14 block: inhibitors of TWEAK-Fn14 signaling, primary screen, luciferase reporter cells, uHTS. 360,000 compounds, 2% hits. AID 1159606, 2016. inhibition, % at 10 µM. TWEAK-stimulated Fn14 reporter cells, luciferase luminescence, 8 h; in the data active = inhibition above about 50%
# TROY signal inh: inhibitors of TROY-driven NF-kB signaling, primary screen, Q293 LMP1-TROYcd cells, NF-kB luciferase, uHTS; Q293 LMP1-TROYcd NF-kB luciferase reporter, 4 h; inhibition, % at 10 µM; 360,000 compounds, 0.98% hits; AID 1347056, 2019;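 active = compounds whose plate-normalised and pattern-corrected inhibition of the luciferase reporter signal at the single screening dose is 50% or more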
# An asterisk follows results filed as active; ? = inconclusive; . = no result given; ! = a repeat was not active. Compounds with a hit are over-represented: about 2.2% of the library has one in this group of screens.
SMILES,HSP90 inh,LGR2 antag,TWEAK Fn14 block,TROY signal inh
C[C@H]1CCCCO[C@H](CN(C)C(=O)CCCN(C)C)[C@@H](C)CN([C@@H](C)CO)C(=O)c2cc(NC(=O)c3ccncc3)ccc2O1,.,9.8,.,.
COc1ccc(OC)c(NC(=O)C(=O)NCCC2=CCCCC2)c1,-0.8,-6.8,77.8*,-30.7
CCCCN(C)C(=O)CCC(=O)NNc1nc2ccccc2c2nc(C)nn12,0.2,0.1,76.1*,-6.2
Cc1cc(C)n(-c2ccc(C(=O)N3CCc4ccccc43)cc2)n1,-0.5,.,88.0*,-25.4
O=c1c(Cc2ccccc2)c(O)c2cccc3c4c(n1c23)CCCC4,-0.7,-7.8,-2.1,54.4*
CC(=O)Nc1nc2c(s1)CCc1ccccc1-2,-0.1,-9.5,57.2*,-15.5
CCCCOc1ccc(/C=C/C(=O)OCC(=O)N2CC(=O)Nc3ccccc32)cc1OCC,9.4,18.6,68.1*,43.2
O=C(N[C@@H]1CC[C@H](CCNS(=O)(=O)c2ccc(Cl)cc2)O[C@H]1CO)c1cccc(F)c1,.,13.2,.,.
O=C(NCc1ccco1)C1CCN(C(=O)c2cc3sccc3n2Cc2ccc(Cl)cc2)CC1,-1.2,.,50.4*,45.2
CC(C)(C)OC(=O)N1CCC(C(=O)Nc2ccc(C(=O)NCc3ccccc3)cc2)CC1,.,-9.7,7.4,19.7
CN(C)c1ccc(N/C=C/C(=O)c2ccco2)cc1,8.8,.,86.3*,-14.1
CN(Cc1cc(Cl)cc(Cl)c1)CC(C(=O)c1ccccc1)c1ccccc1 (stereo not given),.,?,15.0,-12.2
COc1ccc(-c2csc3ncnc(NCCCO)c23)cc1,3.4,16.0,65.1*,35.4
Cc1ccc(C2=NNC(c3cccc(F)c3)S2)cc1 (stereo not given),4.6,.,64.7*,53.9*
CC(C)C[C@H]1CNC(=S)N1C[C@H]1CCCN1C[C@H](Cc1ccc(O)cc1)N1C[C@H](Cc2ccc(O)cc2)N(CC2CCCCCC2)C1=S,.,14.8,59.8*,15.6
Cc1noc(C)c1S(=O)(=O)Nc1ccc2c(c1)C(=O)N([C@H](C)CO)C[C@@H](C)[C@@H](CN(C)S(C)(=O)=O)O2,.,-1.8,.,.
Cc1ccc(C(=O)COC(=O)C2CCC2)cc1,2.7,.,-10.9,-43.7
C=C(C)[C@@H]1C2=CC(C(=O)OC)=C(C[C@H](C(=C)C)[C@H]3O[C@H]3C3=C[C@H]1OC3=O)O2,.,.,72.1*,2.1
C/C(=N\NC(=O)c1n[nH]c2c1CCC2)c1ccco1,3.0,41.5,58.6*,-17.0
COc1ccc(NC(=O)CSc2nc(O)cc(=O)n2-c2ccccc2)cc1,-5.7,1.7,18.4,-9.0
Cc1ccc(S(=O)(=O)N2CCCCC2C)cc1[N+](=O)[O-] (stereo not given),16.4*,23.6,-24.7,8.6
O=C(N[C@H]1CC[C@@H](CC(=O)N2CCCCC2)O[C@@H]1CO)c1ccc2c(c1)OCO2,.,-6.3,.,.
Cc1ccccc1S(=O)(=O)N[C@H]1CC[C@@H](CCn2cc(-c3ccc(F)cc3)nn2)O[C@@H]1CO,.,14.5,.,.
CN1CCN(C(=O)C[C@@H]2C[C@H]3c4cc(NC(=O)Nc5ccccc5)ccc4O[C@H]3[C@@H](CO)O2)CC1,.,2.7,.,.
O=C(Nc1cccc(Cl)c1)c1ccc2c(=O)n3c(nc2c1)CCCCC3,2.3,.,40.8,52.8*
SMILES,HSP90 inh,LGR2 antag,TWEAK Fn14 block,TROY signal inh
COCC(=O)Nc1ccc2c(c1)[C@H]1C[C@H](CC(=O)NCC3CC3)O[C@H](CO)[C@H]1O2,.,-6.9,.,.
Cc1c([N+](=O)[O-])c2ccc(O)cc2n1-c1ccccc1,-0.3,-6.8,56.1*,31.5
CC(C)(C)OC(=O)N(Cc1ccccc1)Cc1ccc(OCc2cccc(NC(=O)C3CC3)c2)cc1,.,11.4,57.5*,17.1
Cc1ccc(-n2c(C)c([N+](=O)[O-])c3ccc(O)cc32)cc1,1.5,5.3,.,.
COc1ccc(C2CC3(O)CC(C#N)(C(=O)N3)C2(C#N)C#N)cc1 (stereo not given),2.3,-4.0,91.1*,82.0*
CC[C@@H]1CCC[C@@H](O)[C@@H](C)C(=O)O[C@H](C)[C@@H](C)C/C=C(C)/C(OC)=C\C(=O)N(C)C([C@@H](C)CC)C(=O)N(C)[C@@H](C(C)C)C(=O)N(C)[C@@H](COC)C(=O)N2CCC[C@H]2C(=O)N(C)[C@@H](C(C)C)C(=O)N2CCC[C@H]2C(=O)O1 (stereo not given in full),.,26.4,77.4*,47.2
O=C(Nc1ccc(Oc2cccc(C(F)(F)F)c2)nc1)c1ccco1,1.1,4.5,14.2,7.7
COc1ccc(/C=N/Nc2nc3ccccc3o2)cc1O,8.7,.,72.0*,-26.4
Cc1ccc(NC(=O)c2ccccc2NS(=O)(=O)c2ccc(F)cc2)cc1S(=O)(=O)N1CCCCC1,-4.1,?,72.2*,60.3*
CCOc1cc(/C=N/NC(=O)c2cc(-c3cccc(OC)c3)nc3ccccc23)ccc1O,.,-5.2,78.1*,57.7*
CCC(C)(C)C1CCc2[nH]nc(C(=O)N/N=C(\C)c3ccco3)c2C1 (stereo not given),11.7,-66.7,44.5,68.4*
COc1ccccc1-n1cc([C@@H]2C[C@H]3CN(c4ccccc4)C(=O)[C@]34CCCN24)cn1,3.6,24.8,80.0*,39.6
OC[C@@H]1[C@@H](c2ccc(C#Cc3ccccc3)cc2)[C@@H]2CN(Cc3cncnc3)CCCCN12,.,-18.5,.,.
COc1cc2c(cc1NC(=O)c1ccccc1-c1ccccc1C(=O)O)-c1ccccc1C2,.,14.9,17.6,-0.4
c1cncc(-c2nnc(SCc3nc4ccccc4[nH]3)o2)c1,0.3,.,24.5,74.2*
C[C@H](CO)N1C[C@H](C)[C@H](CN(C)C(=O)c2ccccn2)Oc2ncc(-c3ccccc3)cc2C1=O,.,5.0,.,.
C/C=C/c1ccc([C@H]2[C@H]3CN(Cc4ccc(C(=O)OC)cc4)CC(=O)N3[C@H]2CO)cc1,.,5.4,.,.
O=C(CCCN1C(=O)/C(=C/c2cccs2)SC1=S)NNC(=O)c1ccccc1O,-5.9,16.7,-4.9,11.6
Cc1ccc(S(=O)(=O)CCC(=O)c2ccc(F)cc2)cc1,-4.1,-10.4,3.8,0.1
O=C(C1CCCC1)N1CC2(C1)[C@@H](c1ccccc1)[C@@H](CO)N2C(=O)CC1CC1,.,-8.7,.,.
Cc1onc(-c2ccccc2)c1NC(=O)OC(C)c1cccnc1 (stereo not given),.,-2.5,86.8*,-12.4
Oc1ccc(N=Nc2ccc3c(c2)OCCO3)c(O)c1,13.8,-8.5,5.2,-0.3
COCCN(C(=O)c1csnn1)C(C(=O)NC1CCCC1)c1ccc(C)cc1 (stereo not given),-0.3,3.4,-5.1,-0.9
COCC(=O)Nc1ccc2c(c1)[C@@H]1C[C@@H](CC(=O)NCCc3ccccc3)O[C@@H](CO)[C@@H]1O2,.,5.5,.,.
CCC(C)(C)c1ccc(OCCCC[n+]2cccc(C)c2C)c(C(C)(C)CC)c1,7.8,.,51.9*,39.4
C/C(=N\Nc1nc2c(s1)CCCC2)c1ccc(Cl)cc1,12.9,.,54.7*,31.3
